Molecules are shown by their SMILES. The whole screen tested about 320,000 compounds, of which about 1,300 (0.41%) were called active. Another 3% or so got no clear call; they are omitted. How the calls were made is not given here. The list is a sample of the results. Results with a measured potency or affinity are listed apart.

The results in this text go back to PubChem BioAssay AID488890 (Southern Research Specialized Biocontainment Screening …, 2010).

This experiment can be described thus: growth inhibition of non-replicating M. tuberculosis (AID 488890).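 Further: plate controls were DMSO cells for no effect and high antibiotic wells for full effect.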 To be noted: Mycobacterium tuberculosis non-replicating, at 25 µM, stronger effect = higher value.
In the case of `Cc1ccc(C2=NN(CCC(=O)NCc3ccc4c(c3)OCO4)C(=O)CC2)cc1`, the inhibition came out at 4.59%.

`COCCN(C(=O)C1CCCO1)c1c(N)n(CC(C)C)c(=O)[nH]c1=O` (configuration not stated): the inhibition was -18.2%.

For the molecule `Oc1ccc2oc3c(c2c1C=NCc1ccncc1)CCCC3`, the inhibition amounted to 3.96%.

For `NC(=S)N/N=C/c1c(O)c(Br)cc2oc3c(c12)CCCC3`, the inhibition worked out at 56.5%.

On to `Cc1nnc(SCC(=O)NNC(=O)c2ccco2)n1-c1cccc(Cl)c1`, for which the inhibition was -5.26%.

Consider `CCC(CC)C(=O)N=C1SC2CS(=O)(=O)CC2N1CCc1ccc(OC)c(OC)c1` (configuration not stated), for which the inhibition is -2.38%.

Regarding `Cn1nnnc1Sc1ncnc2scc(-c3ccc(-c4ccccc4)cc3)c12`, the inhibition was 77%.

Regarding `Cn1nnnc1Sc1ncnc2scc(-c3ccccc3)c12`, the inhibition amounted to 48.6%.

Turning to `Nc1nc(SCCO)[nH]c(=O)c1NC(=O)c1ccco1`, the inhibition was -5.12%.

As to `CCCCCN(C(=O)CCC(=O)OCCOc1ccccc1)c1c(N)n(CCCC)c(=O)[nH]c1=O`, the inhibition was -0.11%.

As to `CCCCN(C)C(=O)c1cc2cc3ccc(OC)cc3nc2o1`, the inhibition stood at 71.6%.

As for `CCN1CCN(C(=O)c2cc3cc4ccc(OC)cc4nc3s2)CC1`, the inhibition stood at 18.5%.

For the molecule `O=c1[nH]c(C2C3CC4CC(C3)CC2C4)nc2ccccc12` (configuration not stated), the inhibition was found to be 21.6%.

Regarding `COc1ccc(C(CC(=O)N2CCCC(C)C2)c2c(OC)cc(OC)c3ccc(=O)oc23)cc1` (configuration not stated), the inhibition is 28.4%.

On to `Cc1ccc(S(=O)(=O)Nc2ncnc3ccccc23)cc1`, for which the inhibition is -1.77%.

As to `CCCCn1c(SCC(=O)NCc2ccco2)nc2cc(S(N)(=O)=O)ccc21`, the inhibition came out at 1.57%.

`COc1ccc(C2=NN(C(=O)CSc3nc(=O)n4cc(C)ccc4n3)C(c3ccc(C)cc3)C2)cc1` (configuration not stated): the inhibition was determined as 38.7%.

Turning to `Cc1ccc2cc(C3CC(c4ccco4)=NN3C(=O)CCC(=O)O)c(Cl)nc2c1` (configuration not stated), the inhibition amounted to 2.6%.

As to `CCOC(=O)c1c(C)c(C(=O)NC(C)COC)c(C)n1CC` (configuration not stated), the inhibition is -4.24%.

As for `N#Cc1c(-c2ccc(Cl)cc2)nc2n(c1=O)CCCS2`, the inhibition was found to be 4.51%.

As to `O=c1c(C(c2ccc(Cl)cc2)c2c(O)nc3n(c2=O)CCCS3)c(O)nc2n1CCCS2`, the inhibition was 8.19%.

Take `Cc1ccc(C(=O)N/N=C\c2sccc2C)cn1`: the inhibition is -5.99%.

As to `O=C(N/N=C/c1cccn1-c1ccc([N+](=O)[O-])cc1)c1cccnc1`, the inhibition was -10.5%.

Regarding `O=C(N/N=C/c1ccc([N+](=O)[O-])cc1)c1cccnc1`, the inhibition was -3.53%.

Consider `Cc1ccc(/C=N\NC(=O)c2cncc(Br)c2)o1`, for which the inhibition worked out at 46.2%.

Take `O=C(N/N=C/c1ccc(O)c([N+](=O)[O-])c1)c1ccncc1`: the inhibition was 56.1%.

`Cc1ccc(C(=O)N/N=C\c2ccc([N+](=O)[O-])o2)cn1`: the inhibition was found to be 70.4%.

In the case of `O=C(N/N=C/c1ccc(-c2ccccc2[N+](=O)[O-])o1)c1cncc(Br)c1`, the inhibition was determined as 11.6%.

`O=C(N/N=C/c1ccccc1[N+](=O)[O-])c1ccncc1`: the inhibition amounted to 35.4%.

As to `CCOc1ccc(C(=O)NC2CCN(C(=O)Nc3ccc(F)cc3)CC2)cc1`, the inhibition is -4.31%.

`CN(c1ccccc1)S(=O)(=O)c1ccc(Cl)c(C(=O)NC2=NCCS2)c1`: the inhibition amounted to 27.5%.

In the case of `O=C(Nc1nnc(C23CC4CC(CC(C4)C2)C3)s1)c1ccc(N2C(=O)CCC2=O)cc1`, the inhibition was found to be 13.4%.

For the molecule `COc1cc(NC(=S)N2CCOCC2)c(OC)cc1Cl`, the inhibition was determined as 1.57%.

Consider `CCOc1ccccc1NC(=O)C1CCCCN1S(=O)(=O)c1ccc(F)cc1` (configuration not stated), for which the inhibition amounted to 14.8%.

For `COc1ccc(/C=C2\C(=O)NC(=O)N(Cc3ccccc3)C2=O)c(OC)c1OC`, the inhibition is -15.4%.

As for `O=C(NCC(=O)N1CCN(Cc2ccc3c(c2)OCO3)CC1)c1ccccc1F`, the inhibition came to 6.65%.

On to `N#C/C(N)=C(/C#N)N=Cc1cccc(Cl)c1`, for which the inhibition amounted to 8.31%.

Turning to `CNC(=O)/C(C#N)=C/c1ccc(OCCOc2ccccc2)cc1`, the inhibition was 63.6%.

`O=C(N/N=C/c1ccc(O)cc1)c1cncc(Br)c1`: the inhibition came to 17.6%.

With `CCOc1ccc(/C=N/NC(=O)CCC(=O)Nc2ccc(F)cc2)cc1`, the inhibition was determined as 1.12%.

As to `CCOc1ccc(NC(C)C(=O)N/N=C/c2ccc([N+](=O)[O-])cc2)cc1` (configuration not stated), the inhibition was 7.41%.

Turning to `Cn1cccc1/C=N\NC(=O)c1cncc(Br)c1`, the inhibition is -6.5%.

Turning to `O=C(N/N=C/c1cccc([N+](=O)[O-])c1)c1cccc(Br)c1`, the inhibition was -5.27%.

Turning to `Cc1ccc(/C=N/NC(=O)C(C)Oc2ccccc2[N+](=O)[O-])s1` (configuration not stated), the inhibition was -10.9%.

As for `CCOc1ccc(NC(=O)CCC(=O)N/N=C/c2ccc3c(c2)OCO3)cc1`, the inhibition stood at 12.5%.

Regarding `O=C(N/N=C/c1ccc(Br)s1)c1cccc([N+](=O)[O-])c1`, the inhibition was -22%.

As for `COC(=O)c1c(C)[nH]c(C(=O)CSc2nnnn2-c2ccccc2)c1C`, the inhibition is -4%.

Take `O=C(COC(=O)c1ccccc1NC(=O)c1ccco1)NC1CCS(=O)(=O)C1` (configuration not stated): the inhibition came out at 73.7%.

Take `O=C(COC(=O)C1CCN(C(=O)Nc2ccccc2)CC1)NCC(F)(F)F`: the inhibition was -2.77%.

With `CS(=O)(=O)N1CCC(C(=O)NCc2ccc(Cl)cc2)CC1`, the inhibition was determined as 8.1%.

Turning to `COc1ccc(-n2nc3cc(C)c(NC(C)=O)cc3n2)cc1`, the inhibition amounted to 1.69%.

With `COC(=O)Cn1c(CN2CCN(C(=O)c3ccco3)CC2)nc2c1c(=O)n(C)c(=O)n2C`, the inhibition was 0.07%.

In the case of `O=P(Cc1cccc[n+]1[O-])(c1ccccc1)c1ccccc1`, the inhibition was -13.7%.

`CC(C)C(c1nnnn1Cc1ccccc1)N1CCN(Cc2ccc3c(c2)OCO3)CC1` (configuration not stated): the inhibition amounted to 31.2%.

In the case of `Cc1nc(SCC(=O)N2CCOCC2)c2c(=O)n(C)c(=O)n(CC(C)C)c2n1`, the inhibition is -4.99%.

With `Cc1onc(-c2ccccc2)c1C(=O)N/N=C/c1cccs1`, the inhibition was found to be 51.2%.

Take `O=C(N/N=C/c1ccc(Br)s1)c1ccc([N+](=O)[O-])cc1`: the inhibition turned out to be 10.3%.

Turning to `Cc1ccccc1NCC(=O)N/N=C\C=C\c1cccc([N+](=O)[O-])c1`, the inhibition was 44%.

As for `Cc1ccccc1NCC(=O)N/N=C/c1ccc([N+](=O)[O-])cc1`, the inhibition amounted to 10%.

Take `O=C(NN=Cc1ccc(N2CCOCC2)s1)c1ccc([N+](=O)[O-])cc1`: the inhibition is 0.11%.

Take `CCOC(=O)N/N=C/c1ccc(N2CCOCC2)s1`: the inhibition was found to be 1.14%.

On to `CCOC(=O)N/N=C\c1ccc(C)s1`, for which the inhibition is -9.49%.

For `Cc1onc(-c2ccccc2)c1C(=O)N/N=C/c1ccc([N+](=O)[O-])c(O)c1`, the inhibition stood at 32%.

Turning to `CN(Cc1nc2ccccc2c(=O)[nH]1)C(=O)c1ccc(S(=O)(=O)N(C)C)cc1`, the inhibition was -7.99%.

`Cc1ccc(Cc2c(C)c(C#N)c3[nH]c4ccccc4n3c2=O)cc1`: the inhibition is 55.7%.

With `COc1ccc(S(=O)(=O)N2CCC(Nc3ccccc3Cl)CC2)cc1`, the inhibition worked out at 35%.

Turning to `COc1ccc(NC(=O)CN(Cc2ccccc2)S(C)(=O)=O)c(OC)c1`, the inhibition turned out to be 6.99%.

For the molecule `CO/N=C(\C)c1ncc(C(F)(F)F)cc1N1CCOCC1`, the inhibition was -6.77%.

For `Cc1ccc(C(=O)NC(NCC2CCCO2)C(Cl)(Cl)Cl)cc1` (configuration not stated), the inhibition was -8.87%.

Turning to `CC1CCCN(CCCNC(=O)c2ccc(N3CCCC3=O)cc2)C1` (configuration not stated), the inhibition was -2.78%.

For the molecule `O=C(CCC(=O)N1CCN(c2ccccc2)CC1)Nc1nnc(C2CCCCC2)s1`, the inhibition is -14.5%.

For the molecule `O=C(CSc1nnc(COc2ccccc2F)n1-c1ccccc1)NC1CCS(=O)(=O)C1` (configuration not stated), the inhibition is -2.12%.

`Cc1ccc(NC(=S)N(CCN(C)C)Cc2cc3cc(C)ccc3[nH]c2=O)cc1`: the inhibition was determined as 56.8%.

Consider `COc1ccccc1CNC(=O)c1cnccn1`, for which the inhibition was found to be 41.3%.

For `O=C(N/N=C/c1ccc(Cl)s1)c1ccccc1[N+](=O)[O-]`, the inhibition was 19.9%.

With `COc1cc([N+](=O)[O-])cc(/C=N/NC(=O)c2cncc(Br)c2)c1O`, the inhibition stood at 10.5%.

As for `O=C(N/N=C\c1cc(Br)c(Br)o1)c1cncc(Br)c1`, the inhibition was -11.5%.

In the case of `O=C(N/N=C/c1ccc(Br)s1)c1ccccc1[N+](=O)[O-]`, the inhibition came out at 88.6%.

As to `Cc1ccc(-c2cc(C(=O)OCn3nnc4ccccc4c3=O)c3ccccc3n2)cc1`, the inhibition is -0.92%.

For `O=C1c2ccccc2C(=O)N1C1CCCCC1`, the inhibition is -9.63%.

With `CC1NC(=S)N(C2CCCCC2)C1=O` (configuration not stated), the inhibition was 7.51%.

As to `COc1ccc2[nH]c(=O)c(CN(C(=O)c3cccnc3)c3ccc(C)c(C)c3)cc2c1`, the inhibition is -6.7%.

Turning to `O=C(O)c1cccc(CSc2nnc(-c3ccco3)o2)c1`, the inhibition is 3.8%.

In the case of `O=C(O)c1ccc(CSc2nnc(-c3ccco3)o2)cc1`, the inhibition was 3.82%.

Take `Brc1ccc(-c2nnc(-c3ccco3)o2)cc1`: the inhibition is 9.05%.

For `Cc1cccc(-c2nnc(SCc3ccccc3)o2)c1`, the inhibition amounted to 64.4%.

`COc1ccccc1N1CCN(CC(O)COCc2cccs2)CC1` (configuration not stated): the inhibition is -4.29%.

As to `Cc1c(NC(=O)c2ccccc2NC(=O)COc2ccccc2)cccc1C(=O)O`, the inhibition stood at 4.87%.

As for `COc1c[nH]n(-c2ccccc2)c(=O)c1=O`, the inhibition is 3.41%.

`COc1cc2[nH]c(=O)n(C3CCCCC3)c(=O)c2cc1OC`: the inhibition worked out at 6.65%.

`O=C(C1CC(=O)N(c2ccc(Cl)cc2)C1)N1CCOCC1` (configuration not stated): the inhibition was -7.5%.

For `COc1ccc(OCC(=O)N/N=C2\CCCc3ccccc32)cc1`, the inhibition was determined as 34.2%.

Consider `COc1ccc(OCC(=O)N/N=C2\CCCCc3ccccc32)cc1`, for which the inhibition was determined as 22.5%.

On to `Cc1c(Cl)c([N+](=O)[O-])nn1CC(=O)N1CCN(Cc2ccccc2)CC1`, for which the inhibition was -5.75%.

`O=C(COc1c(Cl)cccc1Cl)NN1C(=O)CSC1=S`: the inhibition was 8.7%.

On to `CCCCCCCCCC(=O)N/N=C(\C)c1cccnc1`, for which the inhibition was -3.96%.

Take `C/C(=N\NC(=O)CCCNc1cccc(C)c1)c1ccncc1`: the inhibition was -0.79%.

Turning to `CCCCCCCC(=O)N/N=C(\C)c1cccnc1`, the inhibition was -21.2%.

Consider `C/C(=N\NC(=O)CCCNc1ccccc1)c1ccncc1`, for which the inhibition came to 1.29%.

`FC(F)C(F)(F)C1=CC(c2ccccc2)=NCCN1`: the inhibition came out at 12.6%.

On to `COc1ccc(CN(C(=O)c2ccco2)C2CCS(=O)(=O)C2)cc1` (configuration not stated), for which the inhibition was found to be 1.18%.

For the molecule `Cn1cccc1/C=N/NC(=O)c1cc(-c2cccs2)nc2ccccc12`, the inhibition was -12.1%.

Turning to `COc1ccc(CNC(=O)C(C)c2ccc([N+](=O)[O-])cc2)cc1` (configuration not stated), the inhibition stood at 36.2%.

For `COc1ccc(N2CCN(S(=O)(=O)c3ccc4c(c3)CC(C)N4C(=O)C3CC3)CC2)cc1` (configuration not stated), the inhibition is -6.48%.

Take `O=C(OCC(=O)N1CCN(S(=O)(=O)c2ccc(Cl)cc2)CC1)c1ccc([N+](=O)[O-])o1`: the inhibition came to 67.7%.

Regarding `COc1cc(C(=O)COC(=O)c2ccc([N+](=O)[O-])o2)cc(OC)c1OC`, the inhibition is 34.7%.

`O=C(COC(=O)c1ccc([N+](=O)[O-])o1)NCc1ccccc1`: the inhibition stood at 49.8%.

With `COc1ccc(OC)c(C(=O)COC(=O)c2ccc([N+](=O)[O-])o2)c1`, the inhibition was found to be 54.8%.

For the molecule `O=C(OCC(=O)N1CCN(S(=O)(=O)c2ccccc2)CC1)c1ccc([N+](=O)[O-])o1`, the inhibition was found to be 66.7%.

On to `O=C(COC(=O)c1ccc([N+](=O)[O-])o1)c1ccccc1`, for which the inhibition stood at 22.4%.

Take `Cn1c(N)c(C(=O)COC(=O)c2ccc([N+](=O)[O-])o2)c(=O)n(C)c1=O`: the inhibition came to 69.7%.

Turning to `CCc1ccc(C(=O)OCC(=O)c2c(N)n(CC(C)C)c(=O)n(C)c2=O)cc1`, the inhibition is 24.9%.

A word on the inhibition: it is the relative decrease from the control value, in per cent.
